The target of test [1] is Tyrosine-protein kinase SYK (Homo sapiens) (UniProt P43405). The following applies: at 10 µM.
In test [2] the target is T1, Mitogen-activated protein kinase kinase kinase 7 (Homo sapiens) (UniProt O43318).
T1 sequence (whole entry): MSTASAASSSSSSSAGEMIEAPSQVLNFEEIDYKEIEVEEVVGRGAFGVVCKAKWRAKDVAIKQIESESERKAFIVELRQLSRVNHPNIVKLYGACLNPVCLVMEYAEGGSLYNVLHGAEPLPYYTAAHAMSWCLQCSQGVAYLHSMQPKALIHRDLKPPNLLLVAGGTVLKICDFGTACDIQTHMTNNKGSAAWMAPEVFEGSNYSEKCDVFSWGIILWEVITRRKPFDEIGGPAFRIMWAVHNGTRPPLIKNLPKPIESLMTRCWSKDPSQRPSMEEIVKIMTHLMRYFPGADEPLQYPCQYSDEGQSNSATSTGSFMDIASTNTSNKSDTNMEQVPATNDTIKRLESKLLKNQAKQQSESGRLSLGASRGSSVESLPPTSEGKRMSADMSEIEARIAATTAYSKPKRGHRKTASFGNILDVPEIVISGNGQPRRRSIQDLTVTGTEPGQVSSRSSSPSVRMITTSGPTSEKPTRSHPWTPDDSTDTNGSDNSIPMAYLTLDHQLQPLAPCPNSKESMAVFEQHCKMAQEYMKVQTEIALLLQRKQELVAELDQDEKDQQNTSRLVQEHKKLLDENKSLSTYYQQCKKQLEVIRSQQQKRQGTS
The following applies: at 1 µM.

In test [3] the target is T1, Mitogen-activated protein kinase kinase kinase 7 (Homo sapiens). As to conditions: at 10 µM.
For test [4], the target named is T2, Serine/threonine-protein kinase TAO1 (Homo sapiens) (UniProt Q7L7X3).
T2 sequence (whole entry): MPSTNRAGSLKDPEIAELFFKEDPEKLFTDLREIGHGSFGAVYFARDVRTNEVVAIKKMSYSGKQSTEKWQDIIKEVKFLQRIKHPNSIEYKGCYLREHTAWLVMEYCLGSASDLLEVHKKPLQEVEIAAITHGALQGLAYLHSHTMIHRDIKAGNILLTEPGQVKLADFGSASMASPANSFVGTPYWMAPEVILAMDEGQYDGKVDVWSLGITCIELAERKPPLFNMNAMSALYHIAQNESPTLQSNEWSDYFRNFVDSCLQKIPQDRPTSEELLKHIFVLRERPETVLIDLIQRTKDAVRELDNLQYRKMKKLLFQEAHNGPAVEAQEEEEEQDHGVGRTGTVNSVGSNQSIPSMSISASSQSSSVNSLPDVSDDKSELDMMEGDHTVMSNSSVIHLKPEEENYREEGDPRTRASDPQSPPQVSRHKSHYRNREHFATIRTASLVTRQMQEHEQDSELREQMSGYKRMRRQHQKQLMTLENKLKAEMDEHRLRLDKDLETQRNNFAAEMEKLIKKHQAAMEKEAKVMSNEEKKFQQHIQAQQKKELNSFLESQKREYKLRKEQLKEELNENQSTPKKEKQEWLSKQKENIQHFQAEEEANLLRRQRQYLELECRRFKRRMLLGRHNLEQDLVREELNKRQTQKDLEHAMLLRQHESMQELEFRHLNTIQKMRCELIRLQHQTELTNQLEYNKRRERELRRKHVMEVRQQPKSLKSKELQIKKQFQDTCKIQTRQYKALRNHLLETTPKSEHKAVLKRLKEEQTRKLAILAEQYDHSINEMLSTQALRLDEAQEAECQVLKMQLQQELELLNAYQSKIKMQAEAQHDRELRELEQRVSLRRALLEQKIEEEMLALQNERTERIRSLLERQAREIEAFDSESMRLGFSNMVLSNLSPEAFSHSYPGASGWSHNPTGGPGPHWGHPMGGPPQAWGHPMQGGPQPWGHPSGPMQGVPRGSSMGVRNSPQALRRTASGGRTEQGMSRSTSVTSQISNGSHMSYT
The following applies: at 1 µM.

In test [5] the target is T2, Serine/threonine-protein kinase TAO1 (Homo sapiens). As to conditions: at 10 µM.
The target in test [6] is T3, Serine/threonine-protein kinase TBK1 (Homo sapiens) (UniProt Q9UHD2).
T3 sequence (whole entry): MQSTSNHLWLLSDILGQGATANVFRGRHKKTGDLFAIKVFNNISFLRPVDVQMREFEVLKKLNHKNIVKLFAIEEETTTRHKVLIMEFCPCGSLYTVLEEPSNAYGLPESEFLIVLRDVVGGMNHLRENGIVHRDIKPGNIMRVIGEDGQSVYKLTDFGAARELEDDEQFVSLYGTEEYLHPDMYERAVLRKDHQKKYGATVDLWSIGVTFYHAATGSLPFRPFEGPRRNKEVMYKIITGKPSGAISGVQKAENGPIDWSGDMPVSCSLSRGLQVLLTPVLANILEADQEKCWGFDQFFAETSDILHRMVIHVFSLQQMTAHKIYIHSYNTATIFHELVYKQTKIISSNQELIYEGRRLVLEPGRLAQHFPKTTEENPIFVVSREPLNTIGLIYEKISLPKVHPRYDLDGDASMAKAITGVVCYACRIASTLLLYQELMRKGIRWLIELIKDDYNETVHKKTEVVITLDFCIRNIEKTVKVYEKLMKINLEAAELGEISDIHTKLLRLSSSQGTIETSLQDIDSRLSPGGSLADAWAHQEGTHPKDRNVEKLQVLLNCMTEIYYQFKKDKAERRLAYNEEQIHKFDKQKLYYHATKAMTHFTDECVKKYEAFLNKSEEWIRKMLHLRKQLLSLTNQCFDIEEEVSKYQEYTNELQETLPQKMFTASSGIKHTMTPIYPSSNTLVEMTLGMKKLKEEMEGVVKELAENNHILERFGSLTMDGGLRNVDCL
The following applies: at 1 µM.

The target in test [7] is T3, Serine/threonine-protein kinase TBK1 (Homo sapiens). The following applies: at 10 µM.
In test [8] the target is T4, Inhibitor of nuclear factor kappa-B kinase subunit alpha (Homo sapiens) (UniProt O15111).
T4 sequence (whole entry): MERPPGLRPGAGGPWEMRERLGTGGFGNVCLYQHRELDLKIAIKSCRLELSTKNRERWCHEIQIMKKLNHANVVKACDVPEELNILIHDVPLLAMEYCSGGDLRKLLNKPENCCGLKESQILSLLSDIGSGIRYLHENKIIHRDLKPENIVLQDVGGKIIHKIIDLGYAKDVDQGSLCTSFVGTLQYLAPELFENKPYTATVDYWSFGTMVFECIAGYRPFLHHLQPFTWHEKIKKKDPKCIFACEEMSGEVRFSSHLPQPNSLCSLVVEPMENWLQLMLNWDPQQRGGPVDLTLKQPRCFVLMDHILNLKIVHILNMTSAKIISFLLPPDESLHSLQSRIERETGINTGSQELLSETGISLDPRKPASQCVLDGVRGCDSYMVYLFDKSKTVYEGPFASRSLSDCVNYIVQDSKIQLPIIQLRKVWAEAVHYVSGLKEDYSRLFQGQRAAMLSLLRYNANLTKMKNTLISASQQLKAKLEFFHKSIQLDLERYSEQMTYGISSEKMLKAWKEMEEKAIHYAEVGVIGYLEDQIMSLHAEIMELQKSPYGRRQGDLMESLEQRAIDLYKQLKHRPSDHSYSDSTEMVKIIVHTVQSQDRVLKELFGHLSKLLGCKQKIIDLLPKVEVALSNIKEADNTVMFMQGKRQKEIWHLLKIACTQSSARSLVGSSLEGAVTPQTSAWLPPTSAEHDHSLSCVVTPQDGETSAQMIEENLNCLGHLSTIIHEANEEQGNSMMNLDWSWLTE
As to conditions: at 1 µM.

Test [9] has as its target T4, Inhibitor of nuclear factor kappa-B kinase subunit alpha (Homo sapiens). The following applies: at 10 µM.
Test [10] deals with T5, Inhibitor of nuclear factor kappa-B kinase subunit beta (Homo sapiens) (UniProt O14920).
T5 sequence (whole entry): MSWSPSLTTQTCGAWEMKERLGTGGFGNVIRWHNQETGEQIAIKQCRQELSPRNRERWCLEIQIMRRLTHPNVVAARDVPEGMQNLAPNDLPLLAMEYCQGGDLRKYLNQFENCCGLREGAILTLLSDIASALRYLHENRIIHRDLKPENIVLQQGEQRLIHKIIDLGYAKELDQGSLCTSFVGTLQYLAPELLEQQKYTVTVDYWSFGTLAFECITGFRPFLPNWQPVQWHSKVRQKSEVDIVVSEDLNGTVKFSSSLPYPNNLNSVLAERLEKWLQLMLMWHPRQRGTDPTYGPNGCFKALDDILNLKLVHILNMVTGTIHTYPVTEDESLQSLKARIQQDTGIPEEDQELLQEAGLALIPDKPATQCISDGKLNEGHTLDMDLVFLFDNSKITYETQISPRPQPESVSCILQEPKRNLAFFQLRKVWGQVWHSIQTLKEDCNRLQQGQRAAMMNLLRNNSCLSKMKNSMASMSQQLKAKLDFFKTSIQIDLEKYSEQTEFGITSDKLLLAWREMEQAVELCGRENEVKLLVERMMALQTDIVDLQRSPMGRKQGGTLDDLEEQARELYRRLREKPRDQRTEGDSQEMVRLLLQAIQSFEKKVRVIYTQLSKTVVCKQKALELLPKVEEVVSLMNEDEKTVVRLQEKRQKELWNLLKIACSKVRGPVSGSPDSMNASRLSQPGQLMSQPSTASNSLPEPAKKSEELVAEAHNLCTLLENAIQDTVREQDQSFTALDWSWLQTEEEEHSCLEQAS
The following applies: at 1 µM.

Test [11] addresses T5, Inhibitor of nuclear factor kappa-B kinase subunit beta (Homo sapiens). As to conditions: at 10 µM.
Test [12] concerns the target Insulin receptor (Homo sapiens) (UniProt P06213). The following applies: at 1 µM.

Sequence of Insulin receptor (Homo sapiens) (P06213 28-758 limits assumed): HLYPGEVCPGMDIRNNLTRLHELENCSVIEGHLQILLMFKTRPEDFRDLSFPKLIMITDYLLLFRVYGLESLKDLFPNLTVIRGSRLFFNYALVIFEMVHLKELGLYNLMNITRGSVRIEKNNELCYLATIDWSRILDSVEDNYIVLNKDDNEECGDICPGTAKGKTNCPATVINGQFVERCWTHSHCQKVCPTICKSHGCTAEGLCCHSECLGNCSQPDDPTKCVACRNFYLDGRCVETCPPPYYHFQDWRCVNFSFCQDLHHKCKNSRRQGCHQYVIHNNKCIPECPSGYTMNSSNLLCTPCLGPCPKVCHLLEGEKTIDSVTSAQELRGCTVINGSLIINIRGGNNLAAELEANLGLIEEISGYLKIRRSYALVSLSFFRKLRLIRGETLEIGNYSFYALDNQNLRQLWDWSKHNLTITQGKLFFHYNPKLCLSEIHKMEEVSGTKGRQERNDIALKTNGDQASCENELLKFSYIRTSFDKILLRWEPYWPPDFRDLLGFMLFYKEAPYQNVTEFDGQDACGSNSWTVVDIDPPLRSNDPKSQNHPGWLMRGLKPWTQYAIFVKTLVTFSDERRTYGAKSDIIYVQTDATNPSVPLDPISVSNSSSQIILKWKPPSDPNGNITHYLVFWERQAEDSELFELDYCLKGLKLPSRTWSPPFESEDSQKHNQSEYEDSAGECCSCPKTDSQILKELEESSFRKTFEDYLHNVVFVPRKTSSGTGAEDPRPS
Sequence of Insulin receptor (Homo sapiens) (P06213 763-1382 limits assumed): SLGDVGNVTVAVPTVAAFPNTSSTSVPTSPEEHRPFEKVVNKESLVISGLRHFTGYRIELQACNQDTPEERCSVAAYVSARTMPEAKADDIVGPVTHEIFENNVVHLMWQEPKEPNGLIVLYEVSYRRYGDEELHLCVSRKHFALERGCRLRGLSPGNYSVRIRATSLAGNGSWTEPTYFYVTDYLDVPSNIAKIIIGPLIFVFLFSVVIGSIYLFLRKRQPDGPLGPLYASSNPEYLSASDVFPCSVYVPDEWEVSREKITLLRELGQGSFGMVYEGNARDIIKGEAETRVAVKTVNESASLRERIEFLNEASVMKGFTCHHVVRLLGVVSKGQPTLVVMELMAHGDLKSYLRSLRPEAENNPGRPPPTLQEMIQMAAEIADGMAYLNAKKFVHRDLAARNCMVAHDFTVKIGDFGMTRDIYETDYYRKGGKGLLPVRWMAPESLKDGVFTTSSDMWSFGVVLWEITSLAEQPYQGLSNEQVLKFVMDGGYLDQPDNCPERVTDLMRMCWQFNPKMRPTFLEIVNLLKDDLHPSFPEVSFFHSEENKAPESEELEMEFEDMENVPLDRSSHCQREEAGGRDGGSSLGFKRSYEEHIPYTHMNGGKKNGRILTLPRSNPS

As to `COc1ccc(-c2cnc3c(-c4ccsc4)cnn3c2)cc1`, the residual activity in [1] stood at 95%; in test [2], 99%; in [3] it was 97%; in test [4] it was 97%; in test [5], 97%; in [6], 97%. In addition, the residual activity was found to be 85% in test [7]; 91% in test [8]; 90% in [9]; 100% in test [10]; 95% in test [11]; 91% in test [12].
